Out of some 140,000 compounds screened, about 300 (0.21%) were called active.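 The calls were made as follows: active = z-score above 3 at both the 24 hr and the 30 hr optical density reads; inactive = the rest, inconclusive results apart.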 What follows is part of a selection rich in actives, with near analogues and random picks from the rest.
Assay: restorers of sdo1-deficient yeast growth – S. cerevisiae, bone marrow failure model, primary screen (AID 817);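 also: z-score against mean and SD of all compound wells on the same plate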
Conditions: S. cerevisiae sdo1-depleted JHY4D growth rescue, at 10 µM, stronger effect = higher value, pdr5 snq2 efflux-pump mutant strain
[1] = OD600, measured here: growth rescue at 24 h

Question: Which results are given for `c1ccc(C2CNCc3c2ccc2ccccc32)cc1` (stereo unspecified)?
Answer: z-score (OD600 30 h): -0.88 (inactive); z-score [1]: -1.37

Question: Which z-score (OD600 30 h) does the source give for `COc1ccc(C(=O)NC2(C(F)(F)F)NC(=O)N(CCCc3ccccc3)C2=O)c(OC)c1OC` (stereo unspecified) here?
Answer: -0.49 (inactive)

Question: What about the z-score [1] of the same compound?
Answer: 0.17

Question: Which z-score (OD600 30 h) does the source give for `CN(C)c1ccc(Nc2c3c4c(cccc4n(C)c2=O)C(=O)c2ccccc2-3)cc1` here?
Answer: 12.3 (active)

Question: And the z-score [1]?
Answer: 10.3

Question: Which z-score (OD600 30 h) does the source give for `O=C(N/N=C\c1ccc(Br)cc1)c1ccc(Cn2cccn2)o1` here?
Answer: 0.87 (inactive)

Question: What about the z-score [1] of the same compound?
Answer: -0.05

Question: For `CCN(CC)S(=O)(=O)c1cc([N+](=O)[O-])ccc1N=Nc1c(O)n(C)c2ccccc12`, which z-score (OD600 30 h) is on record?
Answer: -0.62 (inactive)

Question: And the z-score [1]?
Answer: 0.64

Question: With `CCOc1cccc2c1OC1(CCCCC1)N1N=C(c3cccnc3)CC21` (stereo unspecified) as the compound, how does the z-score (OD600 30 h) read?
Answer: 13.5 (active)

Question: And the z-score [1]?
Answer: 3.28

Question: With `Fc1ccccc1CNC(=S)Nc1ccc(Cl)cc1` as the compound, how does the z-score (OD600 30 h) read?
Answer: -1.01 (inactive)

Question: What about the z-score [1] of the same compound?
Answer: -0.89

Question: Which z-score (OD600 30 h) does the source give for `O=C(NCc1cccs1)C(=O)NCC1OCCCN1S(=O)(=O)c1ccc(F)cc1` (stereo unspecified) here?
Answer: -0.71 (inactive)

Question: What about the z-score [1] of the same compound?
Answer: -1.35

Question: For `O=c1[nH]c2ccccc2s1`, which z-score (OD600 30 h) is on record?
Answer: 0.98 (inactive)

Question: And the z-score [1]?
Answer: 1.68

Question: Which z-score (OD600 30 h) does the source give for `COc1ccc(C2=NN(C(=O)c3cccnc3)C(c3ccccc3)C2)cc1` (stereo unspecified) here?
Answer: -0.64 (inactive)

Question: What about the z-score [1] of the same compound?
Answer: -0.53

Question: For `COc1ccc(C)cc1Nc1nc(-c2c(C)[nH]c3ccccc23)cs1`, which z-score (OD600 30 h) is on record?
Answer: -0.39 (inactive)

Question: What about the z-score [1] of the same compound?
Answer: -0.09

Question: Which z-score (OD600 30 h) does the source give for `C#CCOCCOCCOCCNc1nc(N2CCN(C(=O)[C@H](C(C)C)n3cc(CCO)nn3)CC2)nc(N2CCN(C(=O)[C@H]([C@@H](C)CC)n3cc(CCCN=C(N)N)nn3)CC2)n1` here?
Answer: 1.22 (inactive)

Question: What about the z-score [1] of the same compound?
Answer: 1.32

Question: Which results are given for `Cc1ccc(S/C(=N\S(=O)(=O)c2ccc(Cl)cc2)c2ccccc2)cc1`?
Answer: z-score (OD600 30 h): -0.79 (inactive); z-score [1]: -1.13

Question: Which z-score (OD600 30 h) does the source give for `Cc1cc(-c2csc(N)n2)c(C)n1-c1ccccc1` here?
Answer: 0.37 (inactive)

Question: What about the z-score [1] of the same compound?
Answer: 0.28

Question: Which results are given for `COc1cc(OC)cc(C(=O)NCC(=O)OCc2csc(-c3ccccc3)n2)c1`?
Answer: z-score (OD600 30 h): -0.49 (inactive); z-score [1]: -0.88

Question: For `O=C(CSc1nnc(-c2ccncc2)o1)NCc1ccc(Cl)cc1`, which z-score (OD600 30 h) is on record?
Answer: 0.26 (inactive)

Question: What about the z-score [1] of the same compound?
Answer: -0.05

Question: With `CC(C)CNC(=O)CC(NCC(C)C)C(=O)O` (stereo unspecified) as the compound, how does the z-score (OD600 30 h) read?
Answer: 0.7 (inactive)

Question: And the z-score [1]?
Answer: 0.56

Question: What does the source list for `CCCc1cc(=O)[nH]c(SCC(=O)N2CCN(S(=O)(=O)c3ccc(C)cc3C)CC2)n1`?
Answer: z-score (OD600 30 h): 0.64 (inactive); z-score [1]: 0.59

Question: What does the source list for `CN(c1ccccc1)S(=O)(=O)c1ccc(Cl)c(C(=O)NCCc2c[nH]c3ccccc23)c1`?
Answer: z-score (OD600 30 h): 0.35 (inactive); z-score [1]: 0.28

Question: With `Cc1sc2nc(CC(N)=O)[nH]c(=O)c2c1-c1ccccc1` as the compound, how does the z-score (OD600 30 h) read?
Answer: 0.91 (inactive)

Question: What about the z-score [1] of the same compound?
Answer: 0.6

Question: Which z-score (OD600 30 h) does the source give for `Cc1ccc(C(C)C)cc1OCCN1CCCC1` here?
Answer: -1.51 (inactive)

Question: And the z-score [1]?
Answer: -0.59

Question: Which z-score (OD600 30 h) does the source give for `COc1cccc(NC(=O)CN(C)S(=O)(=O)c2ccc(C)cc2)c1` here?
Answer: -1.24 (inactive)

Question: What about the z-score [1] of the same compound?
Answer: -0.78

Question: Which results are given for `Cc1c(C(=O)NCCCc2ccccc2)cccc1[N+](=O)[O-]`?
Answer: z-score (OD600 30 h): -0.72 (inactive); z-score [1]: -1.83

Question: What does the source list for `Cc1cc(OCCN2CCCC2)cc(C(C)C)c1`?
Answer: z-score (OD600 30 h): -1.32 (inactive); z-score [1]: -1.82

Question: What does the source list for `O=C(NNC1=NCCC1)c1cccc(S(=O)(=O)N2CCCCC2)c1`?
Answer: z-score (OD600 30 h): 1.39 (inactive); z-score [1]: 1.17

Question: For `Cc1ccccc1NC(=S)N(CCCN1CCOCC1)Cc1cccs1`, which z-score (OD600 30 h) is on record?
Answer: 0.26 (inactive)

Question: And the z-score [1]?
Answer: 0.42

Question: Which results are given for `COc1cccc(NC(=O)C(Sc2nc3ccccc3c(=O)n2CC(C)C)c2ccccc2)c1` (stereo unspecified)?
Answer: z-score (OD600 30 h): -1.02 (inactive); z-score [1]: -0.31

Question: Which z-score (OD600 30 h) does the source give for `COc1cc(/C=C/C(=O)OCC(=O)Nc2cccc(Oc3ccccc3)c2)ccc1O` here?
Answer: -0.4 (inactive)

Question: And the z-score [1]?
Answer: 0.4

Question: For `Cc1ccc(C)c(OCC(=O)N2CCN(C(=O)c3ccco3)CC2)c1`, which z-score (OD600 30 h) is on record?
Answer: 2.17 (inactive)

Question: What about the z-score [1] of the same compound?
Answer: 2

Question: With `COc1ccccc1N1CCN(C(=O)C(=O)N/N=C/c2ccccc2F)CC1` as the compound, how does the z-score (OD600 30 h) read?
Answer: 1.25 (inactive)

Question: What about the z-score [1] of the same compound?
Answer: 0.28

Question: Which results are given for `CCOc1ccc(NC(=S)N2CCC(N(C)CC3CCCO3)CC2)cc1` (stereo unspecified)?
Answer: z-score (OD600 30 h): 0.68 (inactive); z-score [1]: 1.31

Question: With `C/C(=N\NC(=O)c1ccc(NS(=O)(=O)c2cccs2)cc1)c1ccc2ccccc2c1` as the compound, how does the z-score (OD600 30 h) read?
Answer: 0.3 (inactive)

Question: And the z-score [1]?
Answer: 0.75

Question: What does the source list for `COc1ccc(OC(C)C(=O)NCCc2nc3ccccc3[nH]2)cc1` (stereo unspecified)?
Answer: z-score (OD600 30 h): 0.82 (inactive); z-score [1]: -0.04

Question: What does the source list for `Cc1cc(Cl)ccc1OCCCC(=O)NCc1ccncc1`?
Answer: z-score (OD600 30 h): -0.45 (inactive); z-score [1]: -0.98

Question: What does the source list for `Cc1ccc(Nc2cc(C)nc3c(C)ccc([N+](=O)[O-])c23)cc1`?
Answer: z-score (OD600 30 h): -2.1 (inactive); z-score [1]: -1.28

Question: Which z-score (OD600 30 h) does the source give for `O=C(CSc1nc2ccccc2c(=O)n1CCCO)N1CCc2ccccc21` here?
Answer: -1.29 (inactive)

Question: What about the z-score [1] of the same compound?
Answer: -0.81

Question: Which results are given for `Cc1ccn(-c2cccc(-n3ccc(C)n3)n2)n1`?
Answer: z-score (OD600 30 h): -0.06 (inactive); z-score [1]: -0.3

Question: Which z-score (OD600 30 h) does the source give for `COc1cc(OC)c(C(=O)OC(C)C(=O)Nc2cc(C(F)(F)F)ccc2Cl)cc1OC` (stereo unspecified) here?
Answer: -0.55 (inactive)

Question: And the z-score [1]?
Answer: -0.89

Question: With `CCC1CCCCN1C(=S)Nc1ccc(C(C)=O)cc1` (stereo unspecified) as the compound, how does the z-score (OD600 30 h) read?
Answer: -0.29 (inactive)

Question: And the z-score [1]?
Answer: -0.44

Question: Which z-score (OD600 30 h) does the source give for `CCCNC(=O)NC(=O)COC(=O)CC(NC(N)=O)c1ccc(Cl)cc1` (stereo unspecified) here?
Answer: 1.01 (inactive)

Question: And the z-score [1]?
Answer: 0.32

Question: For `O=C(Nc1ccc(CSc2ccccc2)cc1)c1ccc(CN2CCOCC2)cc1`, which z-score (OD600 30 h) is on record?
Answer: -1.65 (inactive)

Question: What about the z-score [1] of the same compound?
Answer: -1.3

Question: Which results are given for `Cc1ccc(S(=O)(=O)/N=C(/Nc2ccccn2)c2ccc(Cl)cc2)cc1`?
Answer: z-score (OD600 30 h): -1.04 (inactive); z-score [1]: -0.87

Question: Which z-score (OD600 30 h) does the source give for `CC(NC(=S)Nc1ccccc1)C1COc2ccccc2O1` (stereo unspecified) here?
Answer: -0.7 (inactive)

Question: What about the z-score [1] of the same compound?
Answer: 0.37

Question: Which z-score (OD600 30 h) does the source give for `O=C(/C=C/c1cccc([N+](=O)[O-])c1)NCCSCc1ccco1` here?
Answer: -0.03 (inactive)

Question: What about the z-score [1] of the same compound?
Answer: -0.07

Question: Which z-score (OD600 30 h) does the source give for `N#Cc1ccccc1NC(=O)COc1c(Br)cc(Br)c2cccnc12` here?
Answer: 0.47 (inactive)

Question: What about the z-score [1] of the same compound?
Answer: 2.32

Question: Which results are given for `COc1cc(/C=C/CO)cc(OC)c1O[C@@H]1O[C@H](CO)[C@@H](O)[C@H](O)[C@H]1O`?
Answer: z-score (OD600 30 h): 0.24 (inactive); z-score [1]: 0.99

Question: Which results are given for `O=C(Nn1c(-c2ccc(Cl)cc2)nc2ccccc2c1=O)c1cccnc1Cl`?
Answer: z-score (OD600 30 h): 0.6 (inactive); z-score [1]: 0.56

Question: With `Cc1ccc(S(=O)(=O)C2C(=O)NC3(C)CC2c2ccccc2O3)cc1` (stereo unspecified) as the compound, how does the z-score (OD600 30 h) read?
Answer: 0.78 (inactive)

Question: And the z-score [1]?
Answer: 0.14

Question: With `O=C(NC(=O)N1CCOCC1)c1ccccc1` as the compound, how does the z-score (OD600 30 h) read?
Answer: 0.99 (inactive)

Question: What about the z-score [1] of the same compound?
Answer: 0.24

Question: Which z-score (OD600 30 h) does the source give for `COc1ccc(-c2noc(-c3cccc(OC)c3OC)n2)cc1OC` here?
Answer: 0.11 (inactive)

Question: What about the z-score [1] of the same compound?
Answer: 0.39

Question: With `Cc1cccc(C(=O)OCC(=O)Nc2sc3c(c2C#N)CCC3)c1` as the compound, how does the z-score (OD600 30 h) read?
Answer: 1.54 (inactive)

Question: And the z-score [1]?
Answer: 1.79

Question: Which results are given for `CCOc1cc(NC(=S)NCCCOC)c(OCC)cc1NC(=O)c1ccco1`?
Answer: z-score (OD600 30 h): 0.22 (inactive); z-score [1]: -0.09

Question: Which z-score (OD600 30 h) does the source give for `COC(=O)Cc1ccc(OCC(=O)Nc2ccc(OC(F)(F)F)cc2)cc1` here?
Answer: 0.38 (inactive)

Question: What about the z-score [1] of the same compound?
Answer: 0.19

From PubChem BioAssay AID817 (Emory University Molecular Libraries Screening Center, 2007)
